Whole data set: some 25,000 sequences, median “ln(normalized median fluorescence intensity)” near 7.1, cut for the highest 2% near 10. The full list was thinned out, with the highest values kept by preference.
Each sequence was assayed on PfSIP2 AP2 domain 1 (GST-tagged) (assay: gcPBM binding intensity (ln(normalized median fluorescence intensity)); higher = stronger DNA binding).
In short: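 In this array assay, P. falciparum DNA-binding domains with a GST tag, expressed in E. coli, were applied for 1 h to primer-extended double-stranded 36-bp intergenic genomic probes and negative controls on an Agilent 4 × 180k array. Bound protein was visualised with Alexa488 anti-GST antibody at 488 nm. Binding intensity is the highest Masliner-normalised natural-log median intensity across replicate spots of either probe orientation.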

Row | Sequence | gcPBM binding intensity (ln)
1 | CTATAATATTAGTGCACACACAAAAATGTACTAAAC [CACACA_site6442] | 11.3
2 | ATAGTATCTGGTAGCTGTACGAGTCGTATAGTGCAG [XGTACX_site2542] | 8.25
3 | AGAAAAATAAACAAATGTACAAATTATTACTATATA [XGTACX_site1087] | 6.8
4 | ATTTATATGCACCATTGTACGTTTTATAAAGTTTGG [XGTACX_site3755] | 10.7
5 | TTGTTCTTTTGAAAGGTGCAAAAGAAAAATAATTAA | 11.2
6 | AATAAATAAATATATATATATATATAATATCATAAA [CACACA_negctrl_site337] | 7.29
7 | TTTTAAAAAACAAACACACACGTAGAAAAAAAAAAA [CACACA_site4608] | 6.99
8 | TATTAAAAATGTTAAGTGCAAAAATAAAAATTGTGG [GTGCAC_site9854] | 7.71
9 | TGATAAGTATACTAAAGTACATGAAAAATAACTTCC [XGTACX_site6908] | 6.87
10 | GATATATTTTATATATGTACATACAATGGTAAATAT [XGTACX_site2759] | 7.09
11 | CGCGCACCCAGACACACACACACACCCATATATATA [CACACA_site2203] | 10.8
12 | AGCAAGACGGGGTGCACACAAACTAATATGCCGAAT [CACACA_site159] | 12.1
13 | TTTTTTTTTTTGTGAGTGCACGTATGAAGAGAAAAA | 10.8
14 | TACACATTATGTATCATACACACAAATAAATATATA [CACACA_site608] | 7.1
15 | TAAATATATATATATAGTACAATATAATTATGATAT [XGTACX_site258] | 7.24
16 | TATTTAAAATAATGTGCAAAAGAATAAATAAATAAA [TGCATGCA_negctrl_site194] | 7.23
17 | AATATTTTAAGGCACACACACAAAAAAAAAAAAAAA [CACACA_site2890] | 7.22
18 | AGTTTTATATAAGCTTGTACTTAATATTATTAAGTA [XGTACX_site5919] | 6.99
19 | TGTGCGGAAATAAGTGCACACATAGATATCTGTATT [CACACA_site5935] | 10.9

Row | Sequence | gcPBM binding intensity (ln)
20 | ATCATATATTATTTATGTACTTATTTATAATAATAT [XGTACX_site8257] | 7.06
21 | ATTTTATGTTGAAAGTGTACGTATTAATATGTAGAA [XGTACX_site245] | 7.34
22 | CATATTCCCCCCCACACACACACACCCATACATACC [CACACA_site2303] | 10.2
23 | TATACAATATAAAATACACACGCACCCAAAAAAAAA [CACACA_site9174] | 10.4
24 | ATATTATATATATACACACACACATGCATGCACCTA [CACACA_site106] | 11.1
25 | AAAATTAGATTATGCACACACACTTAAAAATAATAA [CACACA_site1975] | 8.5
26 | TTCATTTTATTTTAAGTGCATATTTTTATTTTTTTG | 8.27
27 | TGATTATTATAATTTAGTACATAATATTTTATATAA [XGTACX_site6125] | 7.07
28 | CAATTATTGTAATGCATGCACTGAATATAAAAAGAA | 9.18
29 | CATATTATTATTTTGGTGCATACTTATATATATTTT | 9.74
30 | CTATTGTTAAATATAATACACACGTTTTTAAAAATA [CACACA_site2183] | 6.97
31 | ATGAATAAATAGGTCACACACAAATATATATAAATA [CACACA_site2416] | 6.98
32 | AAATTTATTTCTGTGTGTCCACAAAAAAAAATCTTT [XGTACX_site691] | 6.91
33 | AATAGAAAAAAATAAGTGCATTTTGGTATTCATCAT [GTGCAC_site9614] | 8.14
34 | CGAAATCATATGTACACACACATATATATATATATA [CACACA_site2151] | 9.32
35 | AAAACCTAAAAGTCTTAAATTTTAAATATACCTACA [GTGCAC_negctrl_site492] | 6.6
36 | ATATTATATATATACACACACACATGCATGCACATA [CACACA_site7917] | 8.98
37 | AATGAAAAATGTATCGTTAAAGGGTATCTTAAGGAT [XGTACX_negctrl_site222] | 6.84
38 | CATTATAAAAAATAAAAAAGAAATAATTGTATATGC [CACACA_negctrl_site478] | 7

Row | Sequence | gcPBM binding intensity (ln)
39 | AACACATAATAAAATTGTACCCAACATTTCTTTTGA [XGTACX_site8061] | 6.96
40 | AAAAAAATTAATAATGTGCACTTTTTAGTATTTTTA [GTGCAC_site9744] | 10.3
41 | ATATATATATATATATGTACGTACTCAGTTATGCCT [XGTACX_site453] | 9.2
42 | ATAATGAAGACTTTTTTACACACTTCATATATTATA [CACACA_site8630] | 6.96
43 | ATGTATTTATTATTTAGTACACATTATTTTCTTATA [XGTACX_site6365] | 7.05
44 | TTTTTATTTTATAATATATTCCTTTTCCTTTCTTTC [CACACA_negctrl_site245] | 6.64
45 | ATATTAAAATTTTAATGTACATGCGTATGTAGGAAT [XGTACX_site1673] | 7.39
46 | TACATATTTTGTATATATTATTTATTTTATTAGTTT [XGTACX_negctrl_site85] | 6.74
47 | AAATTAAATAAATTTACACACTAAAAATTACATATA [CACACA_site1054] | 6.88
48 | TATGTATTAATGAGAACATGCAAAATAATAAACAAT [TGCATGCA_site362] | 7.24
49 | ATATTATATATATAGGTGCGAGTATTTTATAAATAT [GTGCAC_site9889] | 9.06
50 | ATATATATTGTACTAGTGCATATATATACATATATT | 8.43
51 | AGAATGAAATAATATACACACAAAGGAAAAATGTAA [CACACA_site3911] | 6.76
52 | GTCCTCATCCACTATGCACACAAAAAAGAAATACAC [CACACA_site9131] | 8.48
53 | TATAATATTTGGTGCACACAAATTAACAACTGTTTA [CACACA_site3742] | 11.7
54 | GTTCAATTATTTTTATGTACATATATTTTTTTCTTT [XGTACX_site2505] | 7.46
55 | AATATAATATAATGCACACATAAAAAAAAAAAAAAA [CACACA_site304] | 7.47
56 | TAAATCAAAATAATTTAACACACAATTTTAATACTG [CACACA_site8744] | 6.67
57 | CATTTTTTGCTTTCAACACACATACAATATATATAA [CACACA_site6127] | 7.26

Reference: the supplement of paper PMC11417369
